Screens deposited in PubChem by several laboratories.
CYP2C19 inhib: human CYP2C19 inhibition. P33261. CYP2C19 Supersomes, luciferin-H EGE luminescence, 30 min. inhibition, % at 5 µM. hit rate 21% among 96,000;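 active means CYP2C19 inhibition above a set limit at 5 µM in the primary screen, cut at about 50% in these data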;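 further: plate controls were negative control wells for no effect and 2.5 mM tranylcypromine positive control for full effect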
CYP2C19 activ: increases human CYP2C19 enzyme activity; activation factor at 5 µM; recombinant CYP2C19, luciferin-H EGE luminescence; active compounds read high; 0 = fully inhibited enzyme, 1 = untreated enzyme; 96,000 tested, under 10 active; P33261;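 active means activation factor of at least 2 at 5 µM in the primary screen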;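 further: 0 = wells with 2.5 mM tranylcypromine and 1 = vehicle-only wells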
CYP2C9 inhib: human CYP2C9 inhibition. P11712. CYP2C9 Supersomes, luciferin-H conversion, luminescence. inhibition, % at 5 µM. hit rate 20% among 96,000;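 active means blocking of liver enzyme CYP2C9 beyond about 50% at 5 µM, limit read from the data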
Cav3 T inh: inhibitors of human Cav3.2 T-type calcium channel; Cav3.2-expressing cells, Fluo-4 calcium fluorescence FDSS; active compounds read low; B-score at 10 µM; hit rate 4% among 100,000;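 active means single-dose well whose peak fluorescence ratio is a statistical outlier from its plate by either plate-standardised score or position-corrected B-score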
CYP2C9 act: increases human cytochrome P450 2C9 activity. hit rate 1.4% among 96,000. recombinant CYP2C9, luciferin-H conversion, luminescence; active compounds read high; factor 1 = untreated enzyme, 0 = blocked. AID 1024. P11712. activation factor at 5 µM;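 active means activation factor of 2 or more for CYP2C9 at a 5 µM dose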;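 further: 0 = sulfaphenazole-blocked wells and 1 = vehicle-only wells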
The depositor's hits bear a star; x = no result given. An excerpt weighted towards active compounds, which were near 27% of everything screened.

SMILES	CYP2C19 inhib	CYP2C19 activ	CYP2C9 inhib	Cav3 T inh	CYP2C9 act
Cc1ccc(C(=O)CSc2nnc(CNc3nc(-c4ccccc4)cs3)n2C)cc1	34	0.7	27	-4.6*	0.7
CCNc1nc(N2CCCCC2)nc(-n2nnc(C(=O)OCC)c2C)n1	19	0.8	18	-0.47	0.8
COc1cc(C(=O)NCc2nnc(SCC(=O)Nc3cccc(C)c3)o2)cc(OC)c1OC	12	0.9	40	0.16	0.6
OC1CCN(C(c2ccc3ncccc3c2)c2nnnn2C2CCCCC2)CC1 (stereo not given)	-14	1.1	-8	-0.96	1.1
O=C(NCCCn1ccnc1)c1ccccc1NS(=O)(=O)c1ccc(F)c(F)c1	99*	0	100*	-1.8	0
C=CCNC(=O)C1CCN(c2c([N+](=O)[O-])cc(C(F)(F)F)cc2[N+](=O)[O-])CC1	14	0.9	22	x	0.8
CC(=O)NC(Cc1c[nH]c2ccccc12)C(=O)OCC(=O)Nc1cc(C)on1 (stereo not given)	87*	0.1	84*	0.56	0.2
C/C(=N\NS(=O)(=O)c1ccc(C)cc1)c1ccc(Br)s1	58*	0.4	71*	-3.1	0.3
COc1ccccc1N(CC(O)CN1C(=O)NC(C)(C)C1=O)S(=O)(=O)c1ccc(C)cc1 (stereo not given)	94*	0.1	60*	0.73	0.4
COc1cc(-c2cc(OC)c3c(C)oc(C)c3c(=O)c2)ccc1O	42	0.6	94*	-2.1	0.1
Cc1ccnc(NC(=S)NC(=O)/C=C/c2ccco2)c1	-15	1.1	53*	0.078	0.5
COc1cc(NC(=O)CN2CCN(Cc3ccc4c(c3)OCO4)CC2)cc(OC)c1	49	0.5	47	x	0.5
NC(=O)C1=C[C@H](c2ccc(C(F)(F)F)cc2)C[C@H](OCCCCO)O1	x	x	x	0.92	x
CC(=O)c1ccc(NC(=O)Nc2ccccc2)cc1	50*	0.5	63*	0.41	0.4
COc1ccc(Cn2nnnc2C(C(C)C)N2CCc3ccccc32)cc1 (stereo not given)	71*	0.3	68*	-2.5	0.3
CC(C)(C)Nc1nc(NC(C)(C)C)nc(-n2ccnc2)n1	36	0.6	63*	-0.16	0.4
CCOC(=O)c1nnn(-c2nonc2N)c1COc1ccccc1	48	0.5	88*	-3	0.1
Cc1ccc(-c2cc(C(F)F)n3ncc(C(=O)Nc4c(C)nn(Cc5c(Cl)cccc5Cl)c4C)c3n2)cc1	40	0.6	91*	0.069	0.1
COc1ccccc1C(=O)N/C(N)=N/c1nc2ccccc2o1	6	0.9	1	-0.17	1
CCOC(=O)N1CCN(c2c(F)cc3[nH]c(=S)[nH]c3c2Br)CC1	42	0.6	70*	-0.12	0.3
Cc1cccc(CSC2=CS(=O)(=O)c3ccccc3N2)c1	54*	0.5	64*	-2.4	0.4
COCCSc1nnc(NC(=O)CSCc2ccccc2)s1	28	0.7	59*	0.34	0.4
COc1cc(OC)cc(C(=O)Nc2ccccc2N2CCOCC2)c1	40	0.6	41	0.83	0.6
Cc1ccccc1C(=O)NC1CCN(C(=O)N(c2ccccc2)c2ccccc2)CC1	13	0.9	58*	-0.37	0.4
CCc1ccc(C2CC(c3cccc(OC)c3)n3nc(N)nc3N2)cc1 (stereo not given)	12	0.9	5	0.046	1
SMILES	CYP2C19 inhib	CYP2C19 activ	CYP2C9 inhib	Cav3 T inh	CYP2C9 act
CCc1nnc(NC(=O)C(=O)NCCOC(=O)c2ccccc2Cl)s1	18	0.8	17	-0.95	0.8
CCOC(=O)c1[nH]c2ccc(OC)cc2c1NC(=O)CN1CCC2(CC1)OCCO2	35	0.6	12	2.4	0.9
CCn1ncc(Br)c1C(=O)Nc1ccc(F)cc1F	25	0.8	-10	-0.92	1.1
COc1ccc(Br)cc1/C=N/NC(=O)c1nc(-c2ccccc2)n2c1CCCCC2	60*	0.4	45	-2.8	0.5
Cn1cc(C(=O)NC2CCCCCCC2)c(=O)c2cc(S(=O)(=O)N3CCCC3)ccc21	6	0.9	84*	0.15	0.2
CCc1cc(=O)oc2cc(OC(C)C(=O)O)c(Cl)cc12 (stereo not given)	-12	1.1	21	0.2	0.8
CC1CCCCN1C(=O)CSc1nnc(CSc2ncccn2)n1C (stereo not given)	-15	1.1	-9	-0.28	1.1
COc1ccccc1C1CC(=O)Nc2cc3c(cc21)OCCO3 (stereo not given)	33	0.7	74*	-0.62	0.3
CSc1sc(C(=O)O)c(C)c1C(C)=O	-7	1.1	-7	-1.5	1.1
COc1cc(-c2nc(-c3ccccn3)no2)cc(OC)c1OC	-1	1	-8	0.37	1.1
COc1ccccc1NC(=O)C(C)NS(=O)(=O)c1ccc(F)cc1 (stereo not given)	53*	0.5	-205	0.35	3*
CS(=O)(=O)N1CCCC(C(=O)NCc2ccco2)C1 (stereo not given)	-18	1.2	-14	0.86	1.1
COc1ccc(C2/C(=C(\O)c3ccc4c(c3)OCCO4)C(=O)C(=O)N2CCCN(C)C)c(OC)c1 (stereo not given)	2	1	4	0.16	1
CNC(=O)C(=O)NCCc1ccc(Cl)cc1	48	0.5	3	-0.33	1
COc1ccc(-n2cnnc2SCC(=O)c2ccc(S(=O)(=O)N3CCOCC3)cc2)cc1	20	0.8	19	0.73	0.8
CCOc1ccc(-c2[nH]ncc2-c2ccc(OC)c(OC)c2)c(O)c1	84*	0.2	84*	-1.1	0.2
CCn1c(N)c(C(=O)NC)sc1=S	52*	0.5	50*	0.15	0.5
N#C/C(=C\c1cccc2ccccc12)c1nn(-c2ccccc2)c(N)c1C#N	x	x	x	0.43	x
Cc1ccc(S(=O)(=O)Nc2ccnc3ccccc23)cc1	20	0.8	-80	-0.24	1.8
COc1ccc(C(=O)Cn2c(=O)c(CCC(=O)O)nn3c4ccccc4nc23)cc1OC	-13	1.1	-9	0.51	1.1
CCOC(=O)C1=C(C)NC(=O)NC1c1ccc(N(C)C)cc1 (stereo not given)	-4	1	-11	x	1.1
CCCCC(=O)c1ccc(O)cc1	24	0.8	-119	0.61	2.2*
CCn1c(SCC(=O)N2CCc3ccccc32)nc2c(c1=O)SC(C)C2 (stereo not given)	23	0.8	93*	x	0.1
CCCc1cc(=O)n2c([nH]c3ccccc32)c1C#N	-2	1	56*	-0.22	0.4
CCOC(=O)Cc1csc(NC(=O)c2ccc(Br)o2)n1	45	0.6	60*	0.34	0.4
O=C(NCC(=O)N(c1cccc(F)c1)C(C(=O)NCC1CCCO1)c1ccccc1)c1ccco1 (stereo not given)	-13	1.1	-13	0.7	1.1
COCc1nnc(NC(=O)CSCc2ccccc2)s1	5	0.9	13	0.0025	0.9
